The values that follow come from PubChem BioAssay (Tox21).

Active and inactive are the calls of the source. Calls come from the whole dose curve; as a rule, active = well fitted activation curve with a large enough effect in the repeat runs; inconclusive = weak or mixed curves; inactive = flat fitted curve, though single readings scatter.
% is set by controls: 0 for no effect and ±100 for the full control effect; potency is the fitted concentration of half-maximal effect.

The test in a line: A CellTox Green Cytotoxicity Assay to monitor cytotoxicity in HepG2 cells - 0 hour (AID 1224882). Note: nearly all actives have a fitted effect of over 35% in size. Conditions: CellTox Green fluorescence; series mostly up to 76.8 µM; cytotoxicity: at the top concentration. From the text:
National Center for Advancing Translational Sciences [NCATS]
NIH Chemical Genomics Center [NCGC]
U.S. Environmental Protection Agency [EPA]
National Institutes of Environmental Health Sciences [NIEHS]
National Toxicology Program [NTP]
Cell-based models are critical for drug discovery. Determining the natural cytotoxic effects resulting from test compounds is an essential research activity. A CellTox Green Cytotoxicity Assay to monitor cytotoxicity in real time of continues cell culture during 40 hours of the compound treatment was used to screen Tox21 10K library compounds in HepG2 cells. CellTox Green Cytotoxicity Assay is a nonlytic, homogeneous, biofluorescent method to measure cytotoxicity in cell culture after experimental manipulation. The assay system uses a proprietary asymmetric cyanine dye that is excluded from viable cells but preferentially stains the dead cell's DNA. […] Viable cells produce no appreciable increases in fluorescence. Therefore, the fluorescence signal produced by the binding interaction with dead cell DNA is proportional to cytotoxicity.
The mixture of HepG2 cell suspension and reagents were dispensed at 600cells/6 ul/well in 1536-well tissue culture treated black solid bottom plates using a Multidrop dispenser. After the assay plates were incubated at a 37 C/5% CO2 incubator for 5 hours, 23 nL of compounds dissolved in DMSO, positive and negative controls was transferred to the assay plate by a pintool work station. The plates were incubated at 37 C for 40 hours. The fluorescence intensity were measured at 0h, 8h, 16h, 24h, 32h and 40h time points using ViewLux plate reader during compound treatment.
As to `Oc1c(I)cc(Cl)c2cccnc12`, the Potency entry is “inactive”.

With `NC(=O)c1cccc([N+](=O)[O-])c1`, the “cytotoxicity” value was 0.659% (inactive).

With `C/C=C/C=C/COC(=O)C(C)C`, the “cytotoxicity” value is 0.983% (inactive).

Consider `COC(=O)C1=C(C)NC(C)=C(C(=O)OCCN2CCN(C(c3ccccc3)c3ccccc3)CC2)C1c1cccc([N+](=O)[O-])c1` (stereo not given), for which the “cytotoxicity” value is -6.08% [at 35.3 µM] (inactive).

`CCCCCCCCCCCC(=O)OCC(C)OC(=O)CCCCC(=O)O` (stereo not given): the “cytotoxicity” value was 0.58% [at 35.3 µM] (inactive).

For `CCOC(=O)c1ccc(C2CCC(NC[C@H](O)COc3ccc(O)c(NS(C)(=O)=O)c3)CC2)cc1` (stereo not given in full), the “cytotoxicity” value is 6.59% (inactive).

`C#C[C@]1(OC(C)=O)CC[C@H]2[C@@H]3CCC4=C/C(=N/O)CC[C@@H]4[C@H]3CC[C@@]21CC`: the “cytotoxicity” value is 0.44% [at 35.3 µM] (inactive).

For the compound `CC(=O)[C@H]1CC[C@H]2[C@@H]3CCC4=CC(=O)CC[C@]4(C)[C@H]3CC[C@]12C`, the Potency entry is “inactive”.

For the compound `COC(=O)c1ccccc1C`, the “cytotoxicity” value was -7.61% (inactive).

With `Clc1sc(Cl)c(Cl)c1Cl`, the “cytotoxicity” value is 2.84% (inactive).

As for `[Cl][Pt-2]([Cl])([Cl])[Cl]`, the “cytotoxicity” value was -4.99% (inactive).

As for `COc1ccc2c(c1)c(CC(=O)OC/C=C(\C)CC/C=C(\C)CCC=C(C)C)c(C)n2C(=O)c1ccc(Cl)cc1`, the “cytotoxicity” value was 2.85% [at 35.3 µM] (inactive).

On to `COc1ccc2cc1Oc1ccc(cc1)C[C@H]1c3c(cc4c(c3Oc3cc5c(cc3OC)CCN(C)[C@@H]5C2)OCO4)CCN1C`, for which the “cytotoxicity” value is 3.21% [at 35.3 µM] (inactive).

Turning to `O=C(O)Cc1ccccc1Nc1c(Cl)cccc1Cl`, the Potency result is “inactive”.

For the compound `O=C(c1ccc(O)c(O)c1)c1ccc(O)cc1O`, the “cytotoxicity” value is 7.9% (inactive).

On to `C=C(C)C(=O)OCCCCCCCCCC`, for which the “cytotoxicity” value was -12.9% (inactive).

Take `CC(C)(C)CC(C)(C)c1ccc(Nc2ccc(C(C)(C)CC(C)(C)C)cc2)cc1`: the cytotoxicity is 0.162% [at 6.97 µM] (inactive).

Consider `Cc1cc(C(C)(C)C)cc(C)c1CC1=NCCN1`, for which the “cytotoxicity” value was 1.23% [at 35.3 µM] (inactive).

For the compound `O=C(Oc1ccccc1)Oc1ccccc1`, the “cytotoxicity” value was -1.58% (inactive).

Take `CCCCN(CCCC)CC(O)c1cc(Cl)cc2c1-c1ccc(Cl)cc1/C2=C/c1ccc(Cl)cc1` (stereo not given): the “cytotoxicity” value is 4.04% [at 35.3 µM] (inactive).

Turning to `Sc1nc2ccccc2s1`, the “cytotoxicity” value is 2.67% (inactive).

Turning to `CCC(=O)OC(=O)CC`, the “cytotoxicity” value is -7.76% (inactive).

For the compound `CCCCC(CC)COC(=O)CCCCC(=O)OCc1ccccc1` (stereo not given), the “cytotoxicity” value was 6.37% (inactive).

For the compound `CC(C)(C)c1ccc(C(O)CCCN2CCC(C(O)(c3ccccc3)c3ccccc3)CC2)cc1` (stereo not given), the “cytotoxicity” value was -8.94% [at 35.3 µM] (inactive).

In the case of `O=C(/C=C/c1ccccc1)OC/C=C/c1ccccc1`, the “cytotoxicity” value was 6.5% (inactive).

In the case of `O=C1CCc2ccc(OCCCCN3CCN(c4cccc(Cl)c4Cl)CC3)cc2N1`, the “cytotoxicity” value is -7.38% [at 35.3 µM] (inactive).

Turning to `c1cnccn1`, the “cytotoxicity” value was -0.883% (inactive).

For `CCCCCCCCCCCCCC[N+](C)(C)C`, the Potency entry was “inactive”.

Take `CC/C=C\CCCCCO`: the “cytotoxicity” value is 4.58% (inactive).

For the compound `CC(C)(C)NSc1nc2ccccc2s1`, the “cytotoxicity” value was -3.08% (inactive).

`COc1ccc(NC(=O)CC(C)=O)cc1`: the “cytotoxicity” value was 1.19% (inactive).

For the compound `COc1cc(/C=C/c2ccccc2)oc(=O)c1`, the “cytotoxicity” value is -10.4% (inactive).

`Nc1ccc(NCCO)c([N+](=O)[O-])c1`: the “cytotoxicity” value is -17.9% (inactive).

On to `CCc1oc2ccccc2c1C(=O)c1cc(I)c(O)c(I)c1`, for which the “cytotoxicity” value is -10.7% [at 35.3 µM] (inactive).

Consider `O=c1[nH]c(=O)n([C@H]2C[C@H](O)[C@@H](CO)O2)cc1F`, for which the Potency is 5.35 µM (active).

With `CC(=O)CC(=O)Nc1ccc(S(=O)(=O)O)cc1`, the “cytotoxicity” value is 2.29% (inactive).

For the compound `Cl[Si](Cl)(c1ccccc1)c1ccccc1`, the “cytotoxicity” value is 9.55% (inactive).

Consider `CCN1C(=O)c2ccccc2C1Nc1ccc(OCCN2CCCCC2)cc1` (stereo not given), for which the “cytotoxicity” value is -1.1% [at 35.3 µM] (inactive).

In the case of `OC12N=C(c3ccccc3)SC1Cc1cc(Cl)ccc12` (stereo not given), the “cytotoxicity” value was -0.136% (inactive).

In the case of `CCCCCCC1CCCC(=O)O1` (stereo not given), the “cytotoxicity” value was -2.89% (inactive).
